Rows were chosen to be rich in hits. Some 10% of all compounds tested hit in one or more screens of this group.
NPR1 antag: Natriuretic polypeptide receptor (hNpr1) antagonism - Primary qHTS | HEK293 hNpr1 GloSensor cGMP, ANP-stimulated luminescence | Potency, µM (titrated, usually from 46.3 µM), usual class: inhibitors | AID 1347048, 2019 | 76,000 tested, 1.6% active | Atrial natriuretic peptide receptor 1 (Homo sapiens), P16066; calls by dose curve; note: nearly all actives have a fitted effect of over 60% in size
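HEK293 cells stably expressing human Npr1 and cGMP GloSensor pGS-40F, loaded 2 h with 2% GloSensor reagent, given compound 30 min at room temperature. Luminescence read before and 20 min after 0.1 nM hNppA.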
Luciferase inh: Firefly luciferase inhibition profiling of diverse chemical library using quantitative high-throughput screening; purified P. pyralis luciferase, luminescence, biochemical; Potency, µM (highest dose often 115 µM), usual class: inhibitors; 76,000 tested, 2.5% active; AID 1347043, 2019; note: nearly all actives have a fitted effect of over 65% in size
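FLuc 10nM, D-luciferin 10uM, ATP 10uM, Mg acetate 10mM, Tris acetate pH 7.5, Tween/BSA; cpd qHTS; enzyme added last; CCD luminescence.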
NIH3T3 tox: Cytotoxic Profiling in NIH 3T3 Cell Line of Diverse Libraries Using Quantitative High-Throughput Screening | NIH 3T3 viability, CellTiter-Glo ATP luminescence, 48-72 h | Potency, µM (highest dose often 96.7 µM), most hits filed as inhibitors | 94,000 tested, 4.3% active; note: nearly all actives have a fitted effect of over 55% in size
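First NIH 3T3 cells are plated at 400 cells/well; next compound is pinned in; then plates incubate 48 or 72 hr at 37 °C; finally CellTiter-Glo is added and luminescence read after 10 min.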
HEK293 tox: Cytotoxic Profiling in HEK 293 Cell Line of Diverse Libraries Using Quantitative High-Throughput Screening; HEK 293 viability, ATP luminescence (CellTiter-Glo), 48-72 h; Potency, µM (series often up to 115 µM), most hits filed as inhibitors; 94,000 tested, 6.6% active; AID 1345083, 2018; note: nearly all actives have a fitted effect of over 60% in size
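HEK 293 cells seeded at 250 cells/well were exposed to compound for 48 or 72 hr at 37 degree Celsius. Viability taken as ATP content by CellTiter-Glo luminescence.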
GPT2 inh: Primary qHTS assay for inhibitors of Glutamate pyruvate transaminase 2 (GPT2); Alanine aminotransferase 2 (Homo sapiens), Q8TD30; Potency, µM (series often up to 57.7 µM), most hits filed as inhibitors; AID 1671188, 2021; Recombinant GPT2, coupled pyruvate oxidase/HRP Amplex Red fluorescence; 100,000 tested, 0.25% active; note: nearly all actives have a fitted effect of over 60% in size
Target sequence (Q8TD30 whole entry, looked up): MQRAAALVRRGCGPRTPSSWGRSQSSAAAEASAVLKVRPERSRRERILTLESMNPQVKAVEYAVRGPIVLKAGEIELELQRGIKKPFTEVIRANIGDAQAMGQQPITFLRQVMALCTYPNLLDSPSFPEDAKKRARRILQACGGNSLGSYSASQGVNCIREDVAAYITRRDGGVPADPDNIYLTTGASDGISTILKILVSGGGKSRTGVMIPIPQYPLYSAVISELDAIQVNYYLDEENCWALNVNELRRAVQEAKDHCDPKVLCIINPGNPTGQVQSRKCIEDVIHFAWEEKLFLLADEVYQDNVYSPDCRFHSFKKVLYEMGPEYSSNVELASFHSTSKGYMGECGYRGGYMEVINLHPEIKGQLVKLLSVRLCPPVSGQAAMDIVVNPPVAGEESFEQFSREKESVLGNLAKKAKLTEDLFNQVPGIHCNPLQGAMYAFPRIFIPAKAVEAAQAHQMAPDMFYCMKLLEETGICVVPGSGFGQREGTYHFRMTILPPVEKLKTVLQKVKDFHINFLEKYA
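Recombinant GPT2 (10ng/uL) with 250uM a-KG and 2mM L-alanine, 30 min at room temperature, in HEPES pH 7.5 buffer. Pyruvate detected by pyruvate oxidase/HRP/Amplex Red fluorescence after 30 min in the dark; AOA (50uM) as positive control.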
Of the large screens only hits and unclear results are named; the others gave an inactive call. Unless noted, calls come from the whole dose curve; as a rule, active = well fitted curve in the direction sought with a large enough effect; inconclusive = small, poorly fitted or top-dose-only effect, or another doubt; inactive = no such curve, though single readings can be large; an effect the other way counts as inactive or inconclusive.

CC1(c2ccccc2)N(Cc2ccccc2F)C(=O)OC12CCN(c1cccnc1)CC2 (stereo not given)	NIH3T3 tox 89µM, HEK293 tox 89µM
CCOc1ccccc1NC(=O)N1CC[C@H]2COC(=O)N(Cc3ccccc3)[C@H]2C1	none (no result: NPR1 antag, Luciferase inh)
CCN1c2cc(C(=O)Nc3cccc(C(F)(F)F)c3)ccc2C(=O)N2CCCC21 (stereo not given)	NIH3T3 tox 35.5µM, HEK293 tox inconclusive
CCNC(=O)C1CCc2ncc(-c3ccsc3)n2C1 (stereo not given)	none
O=C(NCc1cccc(F)c1)C1CCCCN1Cc1ccc(-c2ccsc2)cc1 (stereo not given)	NIH3T3 tox 28µM, HEK293 tox 40µM (no result: NPR1 antag, Luciferase inh)
COc1ccc(N2CCN(c3nc(C(=O)NCc4ccc(F)cc4F)cs3)CC2)cc1	NPR1 antag inconclusive, NIH3T3 tox inconclusive, HEK293 tox 35µM, GPT2 inh inconclusive
Cc1ccc(C(=O)N2CCN(C3CCN(CCc4ccccc4)C3=O)CC2)cc1F (stereo not given)	HEK293 tox inconclusive
O=C(c1ccncc1)N1CC(Oc2ccccc2-c2nc(C3CC3)no2)C1	none
O=C(CCC1CCN(Cc2cccc3c2OCO3)CC1)NCc1cccc(C(F)(F)F)c1	NIH3T3 tox inconclusive, HEK293 tox inconclusive
CCc1cccc2c(C(CC(=O)N3CCc4ccccc4C3)c3cccc4c3OCO4)c[nH]c12 (stereo not given)	NIH3T3 tox 18µM, HEK293 tox inconclusive
Fc1ccc(CN2CCN(C3CCNC3)CC2)cc1Cl (stereo not given)	none
CN(Cc1ccccc1)c1ccc2nnc(-c3ccccn3)n2n1	NIH3T3 tox 44.7µM, HEK293 tox inconclusive
CC(C)(C)c1ccc(-c2cc(C[C@H]3CNCC[C@H]3CC(=O)N3CCN(Cc4ccccc4)CC3)no2)cc1	NIH3T3 tox inconclusive, HEK293 tox inconclusive
COc1ccc(Nc2ccnc(N3CCC(NC(=O)c4ccccc4OC)CC3)n2)cc1	NIH3T3 tox inconclusive, HEK293 tox 50µM (no result: NPR1 antag, Luciferase inh)
CN(C)C[C@@H]1CN(Cc2ccccc2)C[C@H]1NC(=O)c1nn(C)c2ccccc12	NIH3T3 tox inconclusive, HEK293 tox 40µM (no result: NPR1 antag, Luciferase inh)
O=C(NCCNC(=O)c1cccc(Cl)c1)c1ccc(-c2cncnc2)cc1	HEK293 tox inconclusive (no result: NPR1 antag, Luciferase inh, GPT2 inh)
COc1ccccc1Nc1ccnc(N2CCCC(C(=O)NCc3ccc(F)cc3)C2)n1 (stereo not given)	NIH3T3 tox 20µM, HEK293 tox 14µM (no result: NPR1 antag, Luciferase inh)
COc1cccc(NC(=O)c2ccc3c(c2)N(C)C2CCCCN2C3=O)c1 (stereo not given)	Luciferase inh inconclusive, NIH3T3 tox inconclusive, HEK293 tox inconclusive
Cn1cc(-c2cnc3[nH]cc(CC(=O)Nc4ccc(N5CCOCC5)cc4)c3c2)cn1	HEK293 tox inconclusive
CC(C)CNC(=O)c1cn2cc(-c3cccc(C(F)(F)F)c3)sc2n1	NIH3T3 tox inconclusive, HEK293 tox inconclusive (no result: NPR1 antag, Luciferase inh)
COc1ccc(S(=O)(=O)N2CCc3c(C(=O)NCCc4cccs4)cccc32)cc1	NPR1 antag inconclusive, HEK293 tox 25µM
COC(=O)[C@@H]1Cc2ncn(Cc3ccc(Cl)cc3)c2CN1C(=O)c1ccc(C#N)cc1	NIH3T3 tox inconclusive
O=C(N[C@H]1CCN2C(=O)c3cc(/C=C/c4ccccc4)ccc3NC(=O)[C@H]12)c1cnccn1	Luciferase inh inconclusive, HEK293 tox inconclusive
O=C1CCC(CNC(=O)c2nc(-c3ccccc3)cc3[nH]ccc23)N1 (stereo not given)	NIH3T3 tox inconclusive
O=C(NC1CCCCCCC1)c1ccc(Cn2ccn3nc4c(c3c2=O)CCCC4)cc1	NIH3T3 tox inconclusive, HEK293 tox 31.6µM
CN(C)CCOCC1(C)COc2ccc(C(=O)Nc3cccc(Cl)c3)cc2N1 (stereo not given)	Luciferase inh 45µM, NIH3T3 tox 45µM, HEK293 tox 63µM
CC(C)NC(=O)c1cn2cc(-c3ccc(C(F)(F)F)cc3)sc2n1	none (no result: NPR1 antag, Luciferase inh)
CCN1CC(C(=O)NCc2cccc(-c3ccccc3)c2)CCC1=O (stereo not given)	NPR1 antag inconclusive, NIH3T3 tox inconclusive, HEK293 tox 35.5µM
